IL-1B inflam inh: inflammasome signaling inhibition, IL-1 beta readout. actives 4.7% (n = 360,000). activity change, % at 57.5 µM. THP-1 LPS/ATP IL-1B secretion, AlphaLISA, 16 h; hits give low values. AID 743279; in the data active = activity change below about -50%; inconclusive = mostly about -30% to -49%
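Secreted IL-1B measured by AlphaLISA bead assay after 16 h compound exposure of THP-1 cells; compounds (final up to 57.5 uM) added 1 h before LPS (250 ng/mL) and ATP (1.25 mM) stimulation; lower signal means less secretion.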
HT1080NT lethal: kills 2HG-producing HT-1080-NT fibrosarcoma cells | actives 1.6% (n = 360,000) | HT-1080-NT fibrosarcoma viability, CellTiter-Glo ATP luminescence, 48 h | Potency, µM (highest dose often 46.1 µM), usual class: cytotoxic;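 note: NT is the 2HG producing partner of a matched IDH1 knockdown line; nearly all actives have a fitted effect of over 55% in size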
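Viability of the 2HG-overproducing fibrosarcoma line after 48 hours of compound exposure at 37 degrees C was determined by luminescence with CellTiter-Glo, and concentration-effect curves were then fitted and categorized.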
HT1080 IDH1KD tx: kills HT-1080 cells with IDH1 knockdown | AID 686971 | Potency, µM (titrated, usually from 46.1 µM), actives largely listed as cytotoxic | HT-1080 IDH1 knockdown viability, ATP luminescence, 48 h | actives 2% (n = 360,000)
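Knockdown cells (IDH1KD HT-1080) received compounds 2 h after plating at 750 cells/well and were kept 48 h at 37 °C in 5% FBS RPMI. A CellTiter-Glo luminescence read gave % activity for curve fitting.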
TDP1 cell CPT: DT40-hTDP1 cell growth loss with CPT; chicken DT40 Tdp1-/-;hTDP1 cells + 20 nM CPT, ATP luminescence, 48 h; Potency, µM (highest dose often 46.2 µM), usual class: inhibitors; actives 12% (n = 420,000); AID 686979; note: nearly all actives have a fitted effect of over 55% in size
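Cell growth measured by CellTiter-Glo luminescence after a minimum 48 h, 37 C compound exposure with 20 nM CPT in Tdp1-knockout DT40 cells stably expressing hTDP1, seeded 400/well; qHTS titration format.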
uPA surface inh: cell surface uPA generation inhibition. Potency, µM (series often up to 38.3 µM), hits mostly inhibitors. actives 0.31% (n = 330,000). cell surface uPA generation assay, qHTS; active = well fitted inhibition curve with a large enough effect; inconclusive = small, poorly fitted or top-dose-only effect; inactive = no such curve, though single readings can be large or run the other way; tested in mouse RAW 264.7 cells; note: nearly all actives have a fitted effect of over 55% in size
TDP1 cell noCPT: qHTS for Inhibitors of human tyrosyl-DNA phosphodiesterase 1 (TDP1): qHTS in cells in absence of CPT; DT40 Tdp1-/- hTDP1 cells, no CPT, ATP luminescence, 48 h; actives 15% (n = 420,000); Potency, µM (doses to about 46.2 µM), most hits filed as inhibitors; note: nearly all actives have a fitted effect of over 55% in size
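A cellular qHTS used chicken DT40 cells lacking endogenous Tdp1 but carrying stably transfected human TDP1. Compounds were applied without camptothecin, and cell growth kinetics were judged by ATP-dependent luminescence after ≥48 hr.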
Of the large screens only hits and unclear results are named; the others gave an inactive call. Most compounds without a hit are left out; they make up all but 19% or so of the library. Unless noted, calls come from the whole dose curve; as a rule, active = well fitted curve in the direction sought with a large enough effect; inconclusive = small, poorly fitted or top-dose-only effect, or another doubt; inactive = no such curve, though single readings can be large; an effect the other way counts as inactive or inconclusive.

COc1ccc(C(CNC(=O)c2cccc(S(=O)(=O)Nc3ccc(F)cc3)c2)N(C)C)cc1 (stereo not drawn)	TDP1 cell CPT inconclusive, TDP1 cell noCPT inconclusive
CC1=C(C(=O)Nc2ccc(F)cc2)C(c2ccc(C)o2)C2=C(CC(C)(C)CC2=O)N1 (stereo not drawn)	none
O=c1c(-c2ccc(Cl)cc2)nc2cnc(N3CCNCC3)nc2n1Cc1cccs1	TDP1 cell CPT 6.5µM, TDP1 cell noCPT 21µM (no result: IL-1B inflam inh, HT1080NT lethal, HT1080 IDH1KD tx, uPA surface inh)
Nc1nc(Nc2ccccc2)nc(NCc2ccccc2)c1[N+](=O)[O-]	IL-1B inflam inh -69, HT1080NT lethal inconclusive, HT1080 IDH1KD tx 16µM, TDP1 cell CPT inconclusive, TDP1 cell noCPT inconclusive
Cc1cc(CNC[C@H]2O[C@@H](n3ccc(=O)[nH]c3=O)[C@H](O)[C@@H]2O)no1	none (no result: uPA surface inh)
COC(=O)c1cc(=O)n(CCc2ccc(OC)cc2)c(=Nc2ccc(F)c(Cl)c2)s1	HT1080NT lethal 21µM, HT1080 IDH1KD tx inconclusive, TDP1 cell CPT inconclusive, uPA surface inh inconclusive, TDP1 cell noCPT inconclusive (no result: IL-1B inflam inh)
CCCCOc1ccc(N2C(=O)C(C)CNC2=S)cc1 (stereo not drawn)	none
O=C(N/N=C/c1ccc2c(c1)OCO2)/C(=C/c1ccc2c(c1)OCO2)NC(=O)c1ccccc1	IL-1B inflam inh inconclusive, TDP1 cell CPT inconclusive, TDP1 cell noCPT inconclusive
Cc1ccc2nc(Cl)c(C3CC(c4cccs4)=NN3C(=O)CCC(=O)O)cc2c1 (stereo not drawn)	TDP1 cell noCPT 5.17µM
COc1ccccc1-c1cc(C(=O)NC2CCN(C)CC2)c2ccc(Cl)c(C)c2n1	IL-1B inflam inh inconclusive, HT1080 IDH1KD tx inconclusive, TDP1 cell CPT 12µM, TDP1 cell noCPT 21µM
CC(C)NC(=O)C1(C)CN(S(C)(=O)=O)CC(=O)N1Cc1cccc(C(F)(F)F)c1 (stereo not drawn)	TDP1 cell noCPT inconclusive (no result: uPA surface inh)
Cc1ccc(Cc2c(-c3cccc(Br)c3)nc3c(C)cc(Br)cn23)cc1	TDP1 cell noCPT inconclusive (no result: uPA surface inh)
COc1ccc(CCN2C(=O)CCC2(C)c2nnnn2-c2ccc3c(c2)OCCO3)cc1OC (stereo not drawn)	TDP1 cell noCPT inconclusive (no result: uPA surface inh)
CCOCc1cn(CC(=O)c2ccc([N+](=O)[O-])cc2)c(C)nc1=N	HT1080 IDH1KD tx inconclusive, TDP1 cell CPT 23µM, TDP1 cell noCPT inconclusive
COC(=O)c1cccc(C(=O)NCc2nc(-c3cccc(NC(=O)c4ccoc4C)c3)oc2C)c1	TDP1 cell noCPT 21µM (no result: IL-1B inflam inh, HT1080NT lethal, HT1080 IDH1KD tx, uPA surface inh)
CCCCC(=O)NC(c1ccccc1Cl)c1c(O)ccc2ccccc12 (stereo not drawn)	IL-1B inflam inh -89, HT1080NT lethal inconclusive, HT1080 IDH1KD tx inconclusive, TDP1 cell CPT inconclusive, TDP1 cell noCPT inconclusive
COc1ccccc1NC(=O)Cn1c(=O)n(CCc2ccccc2)c(=O)c2c3c(sc21)CN(C(C)=O)CC3	TDP1 cell CPT 16.4µM, TDP1 cell noCPT 16.4µM (no result: IL-1B inflam inh, HT1080NT lethal, HT1080 IDH1KD tx, uPA surface inh)
COc1ccc(Cc2noc(=O)[nH]2)cc1	none (no result: uPA surface inh)
CCOC(=O)c1c(NC(=O)CN2C(=O)NC3(CCCCCC3)C2=O)sc(C)c1-c1ccc(C)cc1	HT1080 IDH1KD tx inconclusive, TDP1 cell CPT 23µM, TDP1 cell noCPT 16µM
Cn1c(=O)n(C/C=C/c2ccccc2)c(=O)c2c1nc1n2CCN1c1ccccc1	none (no result: IL-1B inflam inh, HT1080NT lethal, HT1080 IDH1KD tx, uPA surface inh)
CCN1CCN(C(=O)c2ccc3c(Cl)c4c(nc3c2)CCCC4)CC1	IL-1B inflam inh -78.3, TDP1 cell CPT inconclusive, TDP1 cell noCPT inconclusive
COc1c(Br)cc(C(N)=O)cc1OCc1ccccc1	none
CCOC(=O)c1cccc(NC(=O)c2ccc3c(Cl)c4c(nc3c2)CCC4)c1	TDP1 cell CPT inconclusive, TDP1 cell noCPT 29.1µM (no result: IL-1B inflam inh, HT1080NT lethal, HT1080 IDH1KD tx, uPA surface inh)
COc1ccc2ccccc2c1/C=N/NC(=O)c1ccc(C)nc1	TDP1 cell noCPT inconclusive
Cc1nn(C)c(Oc2ccccc2)c1CCNC(=O)C(C)(C)C	none
O=C(Nc1cccc2ccccc12)N1CC=C(c2ccccc2)CC1	HT1080 IDH1KD tx inconclusive, TDP1 cell CPT inconclusive, TDP1 cell noCPT inconclusive
O=C(Nc1csc(Cc2c(Cl)cccc2Cl)n1)NN1CCOCC1	IL-1B inflam inh -84
CC(C)c1ccc(NC(=O)Nc2nc(C(N)c3ccccc3Cl)cs2)cc1 (stereo not drawn)	IL-1B inflam inh -76.9, HT1080NT lethal inconclusive, HT1080 IDH1KD tx inconclusive, TDP1 cell CPT 13µM, TDP1 cell noCPT 10.3µM (no result: uPA surface inh)
COc1ccc(N/N=C(\C#N)C(=N)SCc2ccccc2)cc1	TDP1 cell CPT 4.6µM, uPA surface inh inconclusive, TDP1 cell noCPT 7.3µM
COc1ccccc1CNC(=O)c1ccccc1C(=O)NC(CC(C)C)C(=O)NCc1ccccc1OC (stereo not drawn)	IL-1B inflam inh inconclusive, TDP1 cell CPT inconclusive, TDP1 cell noCPT inconclusive
